# From PubChem BioAssay (NCATS)
# Inconclusive results are not listed. Active and inactive are the calls of the source. Calls follow the shape of the full dose curve.
# Biological target: Nucleoprotein (Lymphocytic choriomeningitis virus (strain Armstrong)) (UniProt P09992)
# Test: qHTS for Inhibitors of the Functional Ribonucleoprotein Complex (vRNP) of Lymphocytic Choriomeningitis Arenaviruses (LCMV): LCMV Primary Screen - GLuc reporter signal (AID 1347086); also: nearly all actives have a fitted effect of over 70% in size
# Details: LCMV minigenome vRNP cell assay, Gaussia luciferase reporter; series mostly up to 57.5 µM; activity change, negative = inhibition: at the top concentration
# % is scaled to controls: 0 for no effect and ±100 for the full control effect.
# Nucleoprotein (Lymphocytic choriomeningitis virus (strain Armstrong)), sequence (P09992 whole entry, looked up): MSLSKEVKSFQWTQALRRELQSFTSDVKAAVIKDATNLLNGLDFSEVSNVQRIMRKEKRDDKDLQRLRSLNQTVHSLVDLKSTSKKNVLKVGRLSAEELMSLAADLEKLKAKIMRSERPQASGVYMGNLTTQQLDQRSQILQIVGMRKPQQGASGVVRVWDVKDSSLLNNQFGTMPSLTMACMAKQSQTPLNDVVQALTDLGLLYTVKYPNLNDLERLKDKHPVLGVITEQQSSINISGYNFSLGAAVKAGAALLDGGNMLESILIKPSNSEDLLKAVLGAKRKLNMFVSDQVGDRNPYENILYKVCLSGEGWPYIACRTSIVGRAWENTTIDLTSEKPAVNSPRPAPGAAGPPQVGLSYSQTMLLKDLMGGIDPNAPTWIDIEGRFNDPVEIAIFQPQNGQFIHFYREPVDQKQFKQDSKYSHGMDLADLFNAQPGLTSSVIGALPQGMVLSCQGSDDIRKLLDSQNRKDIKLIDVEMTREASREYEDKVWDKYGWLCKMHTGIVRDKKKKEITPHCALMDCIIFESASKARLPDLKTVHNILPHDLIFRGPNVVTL
SMILES,"activity change, negative = inhibition",Potency
Cc1cccc(C(=O)O)c1O,-5.09% (inactive),
CC(=O)OC[C@H]1O[C@@H](OC(C)=O)[C@H](OC(C)=O)[C@@H]1OC(C)=O,7.03% (inactive),
CNCCCC12CCC(c3ccccc31)c1ccccc12,,inactive
Cc1scc2c1N(C(=O)CN1CCN(C)CC1)c1ccccc1NC2=O,,inactive
CNCc1ccccc1,-3.12% (inactive),
Cc1cc(O)c2c(O)c3c(O)cccc3cc2c1,2.62% (inactive),
O=c1c(-c2ccc(O)cc2)coc2cc(O)cc(O)c12,,inactive
Cc1ccc(C(=O)c2ccc(CC(=O)O)n2C)cc1,12.2% (inactive),
CCN(CC)C(=O)c1ccc(O)c(OC)c1,,inactive
Cc1ccc(S(=O)(=O)NC(=O)NC2CCCCCCC2)cc1,35.8% (inactive),
NS(=O)(=O)c1cc2c(cc1Cl)NC(C(Cl)Cl)NS2(=O)=O (stereo unspecified),,inactive
C[N+]1(C)[C@@H]2CC(OC(=O)[C@H](CO)c3ccccc3)C[C@H]1[C@@H]1O[C@@H]12 (stereo partly specified),20.1% (inactive),
CC(=O)OCC1=C(C(=O)O)N2C(=O)[C@@H](NC(=O)Cc3cccs3)[C@H]2SC1,,inactive
CCN(CC)S(=O)(=O)c1ccc(C(=O)O)cc1,8.94% (inactive),
CCCCCCCCCCCCCCCC(=O)NCCO,,inactive
Cc1cc(NS(=O)(=O)c2ccc(N)cc2)no1,,inactive
CCCCCCCCCCCCCCCCCC(=O)O,-1.94% (inactive),
CC(C)NCC(O)c1cc(O)cc(O)c1 (stereo unspecified),,inactive
CC1(COc2ccc(CC3SC(=O)NC3=O)cc2)CCCCC1 (stereo unspecified),-15% (inactive),
NS(=O)(=O)c1cc(C(=O)O)cc(N2CCCC2)c1Oc1ccccc1,4.8% (inactive),
NS(=O)(=O)c1ccc(C(=O)O)cc1,5.39% (inactive),
